± gives the standard deviation of the averaged measurements.
Test system: lanierone-responsive B-neuron OSN class (ItypOR36)
Experiment: net action potential response of lanierone B-neuron (blank-subtracted) (spikes/s (Hz)); higher = stronger excitation
Details: 10 µg on filter paper, neuron: B neuron (small spike amplitude)
Method: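 Single sensillum recordings from antennal olfactory sensilla of live adult Ips typographus. Each compound was 10 µg in paraffin oil, delivered as a 0.5 s puff. Net response = spikes in the first 0.5 s of response minus the 0.5 s pre-stimulus count, doubled to give Hz, with blank response subtracted. Values are for the small-spike lanierone-responsive B-neuron (putatively expressing ItypOR36), recorded in sensilla co-housing the A-neuron class; N = 1-4, averaged.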

[1] = co-localized A-neuron class: (4S)-cis-verbenol
[2] = co-localized A-neuron class: (5S,7S)-trans-conophthorin
[3] = co-localized A-neuron class: (+)-isopinocamphone
[4] = co-localized A-neuron class: (+)-trans-4-thujanol
[5] = co-localized A-neuron class: ipsdienol
[6] = co-localized A-neuron class: myrcene
[7] = co-localized A-neuron class: p-cymene

Row | SMILES | net action potential response [1] | net action potential response [2] | net action potential response [3] | net action potential response [4] | net action potential response [5] | net action potential response [6] | net action potential response [7]
1 | Cc1ccccc1 [Toluene] | 2 ± 4 | -1 ± 5 | -4 | 1 ± 1.1 | -2 ± 3.5 | 0 | 0
2 | O=Cc1ccccc1 [Benzaldehyde] | 0 ± 3.5 | 0.667 ± 1.1 | -2.67 ± 3.1 | -2.5 ± 10 | 2 ± 7.2 | -6 | 0
3 | C=CCc1ccc(OC)cc1 [Estragole] | 1.33 ± 7.6 | 0 ± 7.8 | 0 ± 2 | 0 ± 4.3 | 4 ± 5.3 | -8 | -2.67 ± 1.1
